# LmPK inhibitor: LmPK (Leishmania mexicana) enzyme inhibition; 290,000 compounds, 0.37% hits; Q27686; purified LmPK, Kinase-Glo ATP luminescence, 1 h; Potency, µM (top dose mostly 57.5 µM), for inactives: at the highest dose activity change, negative = inhibition, most hits filed as inhibitors; AID 1721; also: potency is read from the fitted curve at half-maximal effect; % is scaled to controls: 0 for no effect and ±100 for the full control effect
# Target sequence (Q27686 whole entry, looked up): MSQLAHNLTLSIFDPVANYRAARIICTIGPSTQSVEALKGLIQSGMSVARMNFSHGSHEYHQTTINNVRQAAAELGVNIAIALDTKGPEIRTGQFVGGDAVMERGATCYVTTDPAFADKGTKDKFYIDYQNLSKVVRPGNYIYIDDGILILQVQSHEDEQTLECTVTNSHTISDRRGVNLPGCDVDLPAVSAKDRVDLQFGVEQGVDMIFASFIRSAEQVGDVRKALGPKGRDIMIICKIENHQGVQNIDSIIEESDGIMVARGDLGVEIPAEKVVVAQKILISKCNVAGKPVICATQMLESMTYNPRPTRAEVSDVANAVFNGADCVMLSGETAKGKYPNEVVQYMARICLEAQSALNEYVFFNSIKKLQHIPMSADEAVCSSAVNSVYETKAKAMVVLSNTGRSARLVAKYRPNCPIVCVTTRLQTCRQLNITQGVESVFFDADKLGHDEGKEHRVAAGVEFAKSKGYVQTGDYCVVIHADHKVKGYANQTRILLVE
#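 qHTS format; LmPK 0.1 nM; substrates PEP 0.5 mM and ADP 0.1 mM. One-hour room-temperature incubation, then coupled luciferase luminescence; 0.5 nM enzyme wells mark activation.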
# Tb PYK inh: blocks Trypanosoma brucei pyruvate kinase. 410,000 compounds, 0.12% hits. TbPYK enzyme, Kinase-Glo Plus ATP luminescence, 45 min. Q57TT1. Potency, µM (series often up to 76.8 µM), without a hit: at the top dose activity, negative = inhibition, usual class: inhibitors. AID 624173; also: potency is read from the fitted curve at half-maximal effect; % is scaled to controls: 0 for no effect and ±100 for the full control effect; nearly all actives have a fitted effect of over 50% in size
#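 Activity of T. brucei pyruvate kinase was followed by Kinase-Glo Plus luminescence after the enzyme reacted 45 min at room temperature with 130 uM ADP (final) and substrate. Test compounds were added before ADP at multiple concentrations.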
# Giardia FBPA inh: inhibitors of Giardia lamblia fructose-1,6-bisphosphate aldolase | A8B2U2 | purified Giardia FBPA | Potency, µM (series often up to 59.6 µM), for inactives: at the highest dose activity, negative = inhibition, hits mostly inhibitors | 290,000 compounds, 0.71% hits; also: potency is read from the fitted curve at half-maximal effect; % is scaled to controls: 0 for no effect and ±100 for the full control effect; nearly all actives have a fitted effect of over 55% in size
#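 Giardia FBPA (40 nM reagent) was preincubated 10 min at RT with compound (up to 57.5 uM final), then substrate plus GAPDH/TPI/NAD/arsenate coupling system with diaphorase/resazurin was added; resorufin fluorescence (525/598 nm) was read after 20 min.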
# Sm TGR inh: S. mansoni TGR enzyme inhibition. Potency, µM (top dose mostly 114 µM), inactives show top-dose activity change, negative = inhibition, hits mostly inhibitors. purified TGR, DTNB reduction, TNB absorbance 405 nm. Q962Y6. 360,000 compounds, 3% hits; also: potency is read from the fitted curve at half-maximal effect; % is scaled to controls: 0 for no effect and ±100 for the full control effect; nearly all actives have a fitted effect of over 60% in size
#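 TGR 20 nM + NADPH 100 uM (dispensed conc.), cpd preinc 15 min RT; start with NADPH (500 uM addition) then DTNB (15 mM addition). Kinetic TNB absorbance, 405 nm filter. Four-parameter Hill fit across titration.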
# Shiga inhibitor: blocks Shiga toxin action in Vero cells; Vero cells, Shiga toxin protein synthesis inhibition reporter; inhibition, % at 38.7 µM; 290,000 compounds, 9.2% hits; AID 2315; in the data active = inhibition mostly above about 28%, no sharp cut-off; inactive = mostly below about 43%; also: 0% is about no effect
# CHX counter: counter-screen hit for Shiga toxin inhibitors, cycloheximide | cell reporter, cycloheximide protein synthesis inhibition counterscreen | max response, % | 300,000 compounds, 12% hits | AID 2314; in the data active = max response mostly above about 13%, no sharp cut-off; inactive = mostly below about 14%; also: read at 38.3 µM for the half of the compounds with a filed dose; 0% is about no effect
# Starred values were filed as active, the others as inactive; ? = inconclusive; . = no result given; [ ] = remark or other dose. Many of the other results were omitted from the sample, so hits are more common in it than they were. Unless noted, calls follow the shape of the dose curve; as a rule, active = well fitted curve in the direction sought with a large enough effect; inconclusive = small, poorly fitted or top-dose-only effect, or another doubt; inactive = no such curve, though single readings can be large; an effect the other way counts as inactive or inconclusive.
SMILES,LmPK inhibitor,Tb PYK inh,Giardia FBPA inh,Sm TGR inh,Shiga inhibitor,CHX counter
Clc1cccc(N/N=C/c2ccc(N3CCOCC3)s2)c1,1%,-9%,-14%,-29%,18,23*
N#Cc1ccc(/C=C/C(=O)c2cccnc2)cc1,-4%,?,-6%,28µM*,-9,-2
O=[N+]([O-])c1ccc(COc2ccccc2/C=N/O)cc1,-3%,-3%,2%,-2%,90*,45*
O=C(CSc1nc2ncccc2[nH]1)NC1CCCCC1,5%,-7%,?,-7%,-5,4
COc1cccc(OCc2nnc(SCC(=O)OC3CCCCC3)n2C)c1,3%,1%,11%,1%,-16,-4
CN1CCc2c(sc3c2C(=O)NC(c2ccccn2)N3)C1 (stereo not drawn),2%,-11%,?,40µM*,2,21*
NC(=N\N=Cc1ccco1)/C(N)=N/N=Cc1ccco1,.,-6%,.,.,.,.
O=c1[nH]cc(S(=O)(=O)NCc2ccccc2)c(=O)[nH]1,-4%,-7%,-6%,-10%,-2,9
CC(C)(C)c1ccc(OCC(O)CN2CCc3ccccc3C2)cc1 (stereo not drawn),.,6%,.,.,.,.
COc1ccc(-c2nc3c(c4c2C[C@H](c2ccccc2)OC4)CN(S(=O)(=O)c2ccc(C#N)cc2)CC3)c(C)c1,-4%[11.5 µM],.,3%[12.9 µM],.,.,.
CNC(=O)c1sc(-c2ccccc2)nc1C,9%,-5%,-1%,8%,132*,39*
O=C(NC(N1CCOCC1)C(Cl)(Cl)Cl)c1ccco1 (stereo not drawn),4%,7%,-3%,5%,128*,70*
CN(C(=O)COC(=O)c1nc(Cl)c(Cl)c(Cl)c1Cl)C1CCS(=O)(=O)C1 (stereo not drawn),1%,3%,-5%,35µM*,60,54*
COC(=O)N/N=C(\C)c1ccc(-n2ccnc2)cc1,-6%,1%,2%,-9%,18,13
Cc1cccc(-n2ncc3c(NCCCN4CCCC4=O)ncnc32)c1,10%,2%,-5%,5%,77*,58*
COC(=O)N/N=C/C1=C[N+](=O)c2ccccc2[N+]1=O,.,4%,-3%,.,.,.
Cc1cc(C(=O)NCCc2ccc(Cl)cc2)c2c(C)nn(-c3ccccc3)c2n1,.,2%,.,1%,.,.
O=C(CC1C(=O)NCCN1Cc1ccoc1)NCc1cccc(OC(F)(F)F)c1 (stereo not drawn),-2%,-6%,4%,25µM*,15,2
CC(=O)c1ccc(NC(=O)c2onc(C)c2Cl)cc1,-3%,3%,-3%,14%,96*,39*
Cc1ccc(NC(=O)c2cc3ccccc3oc2=N)cc1,-5%,-8%,-1%,9%,147*,77*
CCc1ccc2[nH]c(=O)c(CN(Cc3ccccc3OC)Cc3nnnn3Cc3ccco3)cc2c1,5%,-8%,-2%,?,8,8
CCOC(=O)C1CCN(c2ncnc3c2cnn3-c2ccc(OC)cc2)CC1,4%,-2%,4%,8%,-11,-1
O=C1CCCc2c1cc(C(=O)O)c(=O)n2-c1ccccc1,-13%,-1%,-2%,0%,-11,0
C#CCNC(=O)C1=C[C@@H](c2ccc(Br)cc2)C[C@@H](OCc2ccc(CO)cc2)O1,0%,4%,-12%,45µM*,3,28
CC(C)CCNC(=O)C(=O)NC1CCCC1,1%,-3%,6%,6%,37*,11*
SMILES,LmPK inhibitor,Tb PYK inh,Giardia FBPA inh,Sm TGR inh,Shiga inhibitor,CHX counter
CC(C)(C)C(=O)Nc1nc2c(s1)CN(Cc1ccccc1)CC2,2%,2%,-22%,25µM*,67*,44*
CC1CC(C)(C)N2C(=O)C(=C(C#N)C#N)c3cccc1c32 (stereo not drawn),-1%,-11%,?,5.6µM*,3,-1
CCCn1nnc(NC(=O)c2ccc(Cl)cc2Cl)n1,-8%,0%,-3%,1%,113*,45*
Cc1ccc(N2CC(C(=O)Nc3cccc(C(=O)NC4CC4)c3)CC2=O)cc1 (stereo not drawn),.,-1%,.,5%,.,.
Nc1nc(SCC(=O)NCCO)nc2sc3c(c12)CCCC3,1%,-3%,-5%,-8%,-2,9
Cc1ccc(NC(=O)c2c(NC(=O)c3ccc(F)cc3)sc3c2CCCC3)cc1C,.,-5%,.,3%,.,.
CCC/C(=N/NC(=O)c1ccc2c(c1)OCO2)c1cccs1,2%,4%,5%,4%,89*,96*
O=C(CN(Cc1ccco1)S(=O)(=O)c1ccccc1)N/N=C/c1cccc(O)c1,1%,-7%,3%,-2%,48*,-3
Cc1ccc(C(=O)/C=C/Nc2ccc3c(c2)OCO3)cc1,-12%,-12%,2%,6%,164*,61*
COc1cccc(Cn2c(=O)c(-c3cccs3)nc3cnc(N4CCOCC4)nc32)c1,.,.,0%,.,.,.
COC(=O)[C@]12CCCCC=C1N(CCC1=CCCCC1)C(=O)[C@H](CC(=O)NCc1cccc(C(F)(F)F)c1)C2,.,-5%,.,.,.,.
O=C(OCc1cc(Cl)ccc1OC(F)F)c1ccc([N+](=O)[O-])o1,-5%,.,-10%,13µM*,-3,-4
O=C(CSc1nnc(-c2cnccn2)n1Cc1ccco1)c1ccc2ccccc2c1,6%,-7%,-6%,25µM*,-37,-5
N#Cc1cccc(NC(=O)N2CCC3(CC2)CCN(C(=O)c2csnn2)CC3)c1,.,-6%,4%,.,.,.
O=C(O)c1ccc(N2Cc3ccccc3C2)cc1O,14µM*,?,1%,?,56*,29*
COc1ccccc1Cn1cc(C(=O)c2ccc(C)cc2)c(=O)c2cc(C)ccc21,.,0%,.,1%,.,.
CC1=NN(C(=O)CSCc2ccccc2)C(O)(c2ccccc2)C1 (stereo not drawn),1%,1%,1%,5%,32,16
COc1ccc2c3c1O[C@H]1C[C@H](O)C=C[C@@]31CCN(C)C2,.,.,8%,.,.,.
CNC(=O)NC(=S)NC(=O)c1ccccc1Cl,0%,4%,?,-1%,14,-3
Cc1ccnc(NC(=O)CCC2COc3ccccc3O2)c1 (stereo not drawn),-6%,-8%,0%,4%,17,13*

# Screens (PubChem BioAssay)
